Read-out in assay [1]: Interleukin-1 alpha (IL1a), IL1A (gene 3552)
As to the kind of experiment: BSK_LPS_IL1a: BioMAP Diversity Plus: LPS Assay for Interleukin-1 alpha (IL1a) Biomarker Activity (AID 2283080). The conditions noted are these: primary human HUVEC with PBMC; actives raise or lower the signal. The method, boiled down:
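Measured: IL-1 alpha via ELISA at 24 h in LPS-activated human umbilical vein endothelium–PBMC co-culture. Baseline: DMSO, bidirectional fitting.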

Read-out in assay [2]: Monocyte Chemoattractant Protein-1 (MCP1), CCL2 (gene 6347)
As to the kind of experiment: BSK_LPS_MCP1: BioMAP Diversity Plus: LPS Assay for Monocyte Chemoattractant Protein-1 (MCP1) Biomarker Activity (AID 2283081).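 As to AC50: secreted MCP-1 protein quantified by ELISA in culture supernatant.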 The conditions noted are these: primary human HUVEC with PBMC; actives raise or lower the signal. The method in brief:
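LPS-stimulated HUVEC/PBMC co-culture; chemical, 24 h; MCP-1 by ELISA; bidirectional fit vs DMSO; cytotoxicity via SRB (0.1% stain, 10% TCA fix, 560 nm) in parallel wells.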

Assay [3] in a line: BSK_LPS_PGE2: BioMAP Diversity Plus: LPS Assay for Prostaglandin E2 (PGE2) Biomarker Activity (AID 2283082).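 As to AC50: secreted prostaglandin E2 measured by ELISA in LPS-stimulated co-culture.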 The conditions noted are these: primary human HUVEC with PBMC; actives raise or lower the signal. The method, boiled down:
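ELISA read-out of PGE2 from human umbilical vein endothelial cells co-cultured with peripheral blood mononuclear cells under LPS, 24 h post-dose. Gain or loss of signal scored relative to DMSO baseline.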

Read-out in assay [4]: Macrophage colony-stimulating factor (MCSF), CSF1 (gene 1435)
As to the kind of experiment: BSK_LPS_MCSF: BioMAP Diversity Plus: LPS Assay for Macrophage colony-stimulating factor (MCSF) Biomarker Activity (AID 2283083). The conditions noted are these: primary human HUVEC with PBMC; actives raise or lower the signal. The method, boiled down:
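Compound is added to a human vascular primary co-culture of umbilical vein endothelium and blood mononuclear cells. After 24 h, M-CSF is quantified by ELISA. Signal changes are fitted in both directions against DMSO.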

Read-out in assay [5]: Tissue Factor, F3 (gene 2152)
The assay can be described thus: BSK_LPS_TissueFactor: BioMAP Diversity Plus: LPS Assay for Tissue Factor Biomarker Activity (AID 2283084). The conditions noted are these: primary human HUVEC with PBMC; actives raise or lower the signal. The method in brief: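 In this co-culture system of umbilical vein endothelium with PBMC, stimulated with LPS, cell-surface CD142 is detected by ELISA at 24 h. Endpoint values derive from bidirectional fitting, DMSO serving as baseline.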

Read-out in assay [6]: Tumor necrosis factor (Homo sapiens) (UniProt P01375)
The assay can be described thus: BSK_LPS_TNFa: BioMAP Diversity Plus: LPS Assay for Tumour Necrosis Factor alpha (TNFa) Biomarker Activity (AID 2283085).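 As to AC50: TNFa protein level quantified by ELISA in the co-culture.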 The conditions noted are these: primary human HUVEC with PBMC; actives raise or lower the signal. The method in brief: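 HUVEC/PBMC co-culture, LPS-stimulated; 24 h post-dose; TNFa by ELISA; gain or loss of signal fitted bidirectionally vs DMSO baseline.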

Read-out in assay [7]: Vascular cell adhesion molecule 1 (VCAM1), VCAM1 (gene 7412)
The assay can be described thus: BSK_LPS_VCAM1: BioMAP Diversity Plus: LPS Assay for Vascular cell adhesion molecule 1 (VCAM1) Biomarker Activity (AID 2283086). The conditions noted are these: primary human HUVEC with PBMC; actives raise or lower the signal. The method in brief:
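ELISA read-out of VCAM-1 at 24 h post-dosing in an LPS-driven HUVEC/PBMC primary human co-culture; gain or loss of signal fitted bidirectionally against DMSO baseline. Cytotoxicity tracked in parallel cultures by SRB total-protein staining.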

Read-out in another assay: CD38, CD38 (gene 952)
The assay can be described thus: BSK_SAg_CD38: BioMAP Diversity Plus: SAg Assay for CD38 Biomarker Activity (AID 2283087). The conditions noted are these: primary human HUVEC with PBMC; actives raise or lower the signal. The method, boiled down:
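Measures CD38 on a human endothelial/PBMC co-culture driven by SEB and TSST-1, 24 h after compound exposure, using ELISA with fluorescence detection; DMSO defines baseline for bidirectional curve fitting.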

Read-out in another assay: CD40, CD40 (gene 958)
The assay can be described thus: BSK_SAg_CD40: BioMAP Diversity Plus: SAg Assay for CD40 Biomarker Activity (AID 2283088). The conditions noted are these: primary human HUVEC with PBMC; actives raise or lower the signal. The method, boiled down: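 Fluorescence ELISA read-out of CD40 from umbilical vein endothelium plus peripheral blood mononuclear cells, sampled 24 h after dosing. Values come from bidirectional curve fitting with DMSO as baseline.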

Read-out in a further assay: CD69, CD69 (gene 969)
The assay can be described thus: BSK_SAg_CD69: BioMAP Diversity Plus: SAg Assay for CD69 Biomarker Activity (AID 2283089).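 As to AC50: cell surface CD69 protein quantified by ELISA with fluorescence detection.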 The conditions noted are these: primary human HUVEC with PBMC; actives raise or lower the signal. The method in brief:
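HUVEC co-cultured with PBMC were dosed with chemical, and CD69 was measured by ELISA with fluorescence read-out 24 h later. Bidirectional curve fitting used DMSO as negative control and activity baseline.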

Read-out in assay [8]: Monocyte Chemoattractant Protein-1 (MCP1), CCL2 (gene 6347)
As to the kind of experiment: BSK_SAg_MCP1: BioMAP Diversity Plus: SAg Assay for Monocyte Chemoattractant Protein-1 (MCP1) Biomarker Activity (AID 2283090). The conditions noted are these: primary human HUVEC with PBMC; actives raise or lower the signal. The method in brief: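 Values derive from bidirectional fitting of ELISA-measured MCP1 against DMSO controls. Readings were taken 24 h after dosing human vascular endothelial cells co-cultured with peripheral blood mononuclear cells under superantigen stimulation.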

Read-out in assay [9]: E-selectin (Homo sapiens) (UniProt P16581)
As to the kind of experiment: BSK_SAg_Eselectin: BioMAP Diversity Plus: SAg Assay for Eselectin Biomarker Activity (AID 2283091). The conditions noted are these: primary human HUVEC with PBMC; actives raise or lower the signal. The method in brief: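 Primary human endothelial cells and peripheral blood mononuclear cells were co-cultured and exposed to chemical for 24 hours. E-selectin levels were then quantified by ELISA, with bidirectional curve fitting normalised to DMSO controls.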

Read-out in assay [10]: Monokine induced gamma interferon (MIG), CXCL9 (gene 4283)
As to the kind of experiment: BSK_SAg_MIG: BioMAP Diversity Plus: SAg Assay for Monokine induced gamma interferon (MIG) Biomarker Activity (AID 2283092). The conditions noted are these: primary human HUVEC with PBMC; actives raise or lower the signal. The method, boiled down:
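HUVEC plus human PBMC co-culture, chemicals dosed and MIG (CXCL9) quantified by ELISA at 24 h. Bidirectional curve fitting against DMSO as negative control and baseline, so both gain and loss of signal count as activity.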

A short description of assay [11]: BSK_SAg_PBMCCytotoxicity: PBMC Cytotoxicity Assessment in the BioMAP Diversity Plus: SAg Assay (AID 2283093).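 Also: fitted both ways against DMSO so a hit may be loss or gain of signal.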 The conditions noted are these: primary human HUVEC with PBMC. The method in brief:
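PBMC viability by Alamar Blue reduction, fluorescence read at 546/580 nm after 6 h dye exposure. Cells were dosed 1 h before SEB plus TSST-1 activation (20 ng/mL final each), then held 90 h; endothelial/PBMC human co-culture.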

Read-out in assay [12]: Interleukin-8 (IL8), CXCL8 (gene 3576)
The assay can be described thus: BSK_SAg_IL8: BioMAP Diversity Plus: SAg Assay for Interleukin-8 (IL8) Biomarker Activity (AID 2283094). The conditions noted are these: primary human HUVEC with PBMC; actives raise or lower the signal. The method, boiled down:
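HUVEC/PBMC co-culture, 24 h post-dose; IL-8 by ELISA. Gain or loss of signal fitted bidirectionally vs DMSO baseline.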

Assay [13] is described as follows: BSK_SAg_Proliferation: Cell Proliferation Assessment in the BioMAP Diversity Plus: SAg Assay (AID 2283095).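 Also: relative cell number as total protein by SRB absorbance in sub-confluent culture.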 The conditions noted are these: primary human HUVEC with PBMC. The method in brief:
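HUVEC/PBMC co-culture, 96-well. TCA-fixed (10%), 0.1% SRB stain, A560 at 96 h. Protein content used as viability readout; bidirectional fitting vs DMSO control.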

Assay [14] in a line: BSK_SAg_SRB: Viability Assessment in the BioMAP Diversity Plus: SAg Assay (AID 2283096).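 Also: cells read one day after compound addition; hits may be either gain or loss of signal compared with DMSO.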 The conditions noted are these: primary human HUVEC with PBMC. The method, boiled down: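 Compounds were added to a human vascular co-culture of umbilical vein endothelium and PBMC. After 24 h, parallel cultures were fixed with 10% TCA, stained with 0.1% sulforhodamine B and read at 560 nm. Gain or loss of signal was fitted relative to DMSO.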

In assay [15] the target is human CYP19A1, CYP19A1 (gene 1588) (UniProt P11511). As to the kind of experiment: NVS_ADME_hCYP19A1: NovaScreen (NVS) CYP450-related Enzyme Activity (ADME) Assay for human CYP19A1 (AID 2283098; active = hit-call score of the fitted dose curve at least 0.9, where 1 is the maximum). The method in brief:
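Fluorescence intensity read-out; activity taken as signal loss relative to acetonitrile vehicle. Extracted enzyme, specific substrate, no cells, 0.5 h exposure. Duplicate single-point screen at 10 uM, then concentration–response follow-up for actives.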

The structures appear in SMILES notation. Inconclusive results are not listed. Calls of active or inactive are those of the source. The calls were made as follows, unless noted: active = hit-call score of the fitted dose curve at least 0.9, where 1 is the maximum; inactive = score below 0.9.

Chain of E-selectin (Homo sapiens) (P16581 whole entry, looked up): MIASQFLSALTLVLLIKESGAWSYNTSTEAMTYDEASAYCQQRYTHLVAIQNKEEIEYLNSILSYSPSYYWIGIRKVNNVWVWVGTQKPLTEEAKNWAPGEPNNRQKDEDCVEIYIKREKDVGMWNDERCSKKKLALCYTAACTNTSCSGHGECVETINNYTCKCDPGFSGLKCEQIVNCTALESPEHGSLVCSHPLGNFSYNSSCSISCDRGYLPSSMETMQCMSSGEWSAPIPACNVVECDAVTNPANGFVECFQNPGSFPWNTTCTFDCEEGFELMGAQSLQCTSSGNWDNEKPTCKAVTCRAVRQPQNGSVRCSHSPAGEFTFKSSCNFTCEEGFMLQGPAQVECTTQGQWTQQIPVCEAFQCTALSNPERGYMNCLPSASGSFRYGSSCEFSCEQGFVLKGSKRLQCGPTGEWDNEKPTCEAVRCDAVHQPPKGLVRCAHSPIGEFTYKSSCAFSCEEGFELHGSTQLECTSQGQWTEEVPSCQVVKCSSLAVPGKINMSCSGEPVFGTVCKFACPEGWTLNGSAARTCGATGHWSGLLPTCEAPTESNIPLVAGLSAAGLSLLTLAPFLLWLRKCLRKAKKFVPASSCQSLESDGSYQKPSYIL
Chain of Tumor necrosis factor (Homo sapiens) (P01375 whole entry, looked up): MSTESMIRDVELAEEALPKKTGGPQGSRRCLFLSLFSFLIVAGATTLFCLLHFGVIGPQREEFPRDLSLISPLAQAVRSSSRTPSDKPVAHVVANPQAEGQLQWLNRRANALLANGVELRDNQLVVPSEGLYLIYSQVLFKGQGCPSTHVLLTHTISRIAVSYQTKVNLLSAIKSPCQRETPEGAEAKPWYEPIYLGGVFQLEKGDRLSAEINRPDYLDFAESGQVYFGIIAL
Chain of human CYP19A1, CYP19A1 (gene 1588) (P11511 whole entry, looked up): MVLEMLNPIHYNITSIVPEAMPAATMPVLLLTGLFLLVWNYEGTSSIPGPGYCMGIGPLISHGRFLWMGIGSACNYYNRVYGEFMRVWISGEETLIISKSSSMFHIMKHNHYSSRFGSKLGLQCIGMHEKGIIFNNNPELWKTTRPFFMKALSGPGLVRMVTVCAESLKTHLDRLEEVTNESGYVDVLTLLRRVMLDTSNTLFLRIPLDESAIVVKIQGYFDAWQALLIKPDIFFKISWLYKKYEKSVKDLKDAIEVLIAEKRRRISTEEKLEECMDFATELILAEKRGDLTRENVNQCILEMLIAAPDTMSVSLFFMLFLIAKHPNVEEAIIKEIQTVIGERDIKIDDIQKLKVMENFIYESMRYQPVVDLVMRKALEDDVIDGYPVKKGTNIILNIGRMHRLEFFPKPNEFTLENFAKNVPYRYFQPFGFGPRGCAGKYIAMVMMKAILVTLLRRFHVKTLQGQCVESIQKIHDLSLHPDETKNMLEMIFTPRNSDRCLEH

As for `O=C(O)CCCOc1ccc(Cl)cc1Cl`, the outcome in assay [1], in assay [2], in assay [4], in assay [5], in [6] and in assay [7] was inactive. In addition, the outcome with CD38, CD38 (gene 952) is “inactive”; in the assay with CD40, CD40 (gene 958) it was “inactive”; in the assay with CD69, CD69 (gene 969) it was “inactive”; in assay [8] it was “inactive”; in assay [9], “inactive”; in [10], “inactive”. Moreover, the outcome in assay [11], in assay [12], in [13], in [14] and in [15] was inactive. In addition, the concentration at half-maximal activity (AC50) – broadly, the midpoint of the concentration-response curve, whichever way the signal moves – in assay [3] is 15.2 µM (active).

As to `CCc1ccc(C(=O)NN(C(=O)c2cc(C)cc(C)c2)C(C)(C)C)cc1`, the outcome in assay [1] is “inactive”; in assay [2], “inactive”; in [4], “inactive”; in [5], “inactive”; in assay [7], “inactive”; with CD40, CD40 (gene 958), “inactive”. Also, the result in [8], in assay [10], in assay [11] and in [14] was inactive. For the same molecule, the half-maximal activity concentration (AC50) in assay [3] was 20 µM (active); in [6], 14.2 µM (active); with CD38, CD38 (gene 952), 30.6 µM (active); with CD69, CD69 (gene 969), 13.5 µM (active); in [9] it was 9.03 µM (active); in assay [12], 11.3 µM (active). For the same molecule, the AC50 in assay [13] was 17.7 µM (active).

Consider `C[C@H]1[C@H](c2ccc(Cl)cc2)SC(=O)N1C(=O)NC1CCCCC1`, for which the AC50 was 26.4 µM (active) in assay [1]; 20.1 µM (active) in [2]; 14.6 µM (active) in [4]; 12.5 µM (active) in assay [7]; 16 µM (active) in the assay with CD38, CD38 (gene 952); 15.4 µM (active) in the assay with CD40, CD40 (gene 958). Besides, the AC50 in the assay with CD69, CD69 (gene 969) was 13.5 µM (active); in [8] it was 27 µM (active); in assay [9], 15.2 µM (active); in assay [12] it was 13.6 µM (active); in [13], 18.1 µM (active); in assay [14], 9.32 µM (active). For the same molecule, the result in assay [3], in assay [5], in assay [6], in assay [10] and in assay [11] was inactive.
